Measurements reported in the supplement of paper PMC8975748.
Counter-ions that a name gives are not always drawn.

system: Saccharomyces cerevisiae BY4741 SeMeCo community; assay: z-score of subpopulation abundance vs DMSO median, subpopulation auxotrophic for HL; higher = larger share of this subpopulation than in DMSO controls; conditions: 10 µM; 24 h; SM minimal medium; subpopulation (auxotrophy): HL
In short: (§1)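 Cells of a Saccharomyces cerevisiae BY4741 community, carrying four plasmids that each restored one auxotrophy and encoded a distinct fluorescent protein, were pre-grown overnight to OD600 1.0 and diluted to 0.3. A 70 µl volume was added to 384-well plates acoustically predosed with library drugs (10 µM final) and grown 24 h in minimal SM medium. After paraformaldehyde fixation, automated confocal microscopy was used, with single-auxotroph fluorescent strains for thresholds and autofluorescence correction. The abundance of each subpopulation was scored as a z-score against the vehicle-well median.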

| Structure (SMILES) | z-score of subpopulation abundance |
| --- | --- |
| CCC[S+]([O-])c1ccc2[nH]c(NC(=O)OC)nc2c1 (configuration not stated) [Albendazole Oxide] | -0.18 |
| O=C(O)C1=C(CSc2nnnn2CS(=O)(=O)O)CS[C@@H]2[C@H](NC(=O)[C@H](O)c3ccccc3)C(=O)N12 [Cefonicid sodium] | 0.41 |
| O=C(O)CCCCCCCC(=O)O [Azelaic acid] | -0.5 |
| CN[C@H]1CC[C@@H](c2ccc(Cl)c(Cl)c2)c2ccccc21 [Sertraline HCl] | -0.5 |
| CN(C)CCCN1c2ccccc2Sc2ccccc21 [Promazine hydrochloride] | -0.82 |
| CC1(C)S[C@@H]2[C@H](NC(=O)[C@H](N)c3ccc(O)cc3)C(=O)N2[C@H]1C(=O)O [Amoxicillin trihydrate] | -0.69 |
| Cc1cccc(N(C)C(=S)Oc2ccc3ccccc3c2)c1 [Tolnaftate] | -0.75 |
| Fc1ccc([C@@H]2CCNC[C@H]2COc2ccc3c(c2)OCO3)cc1 [Paroxetine mesylate] | -0.67 |

system: Saccharomyces cerevisiae BY4741 SeMeCo community; assay: z-score of subpopulation abundance vs DMSO median, subpopulation auxotrophic for HLM; higher = larger share of this subpopulation than in DMSO controls; conditions: 10 µM; 24 h; SM minimal medium; subpopulation (auxotrophy): HLM
In short: as §1

| Structure (SMILES) | z-score of subpopulation abundance |
| --- | --- |
| CCC[S+]([O-])c1ccc2[nH]c(NC(=O)OC)nc2c1 (configuration not stated) [Albendazole Oxide] | -0.85 |
| O=C(O)C1=C(CSc2nnnn2CS(=O)(=O)O)CS[C@@H]2[C@H](NC(=O)[C@H](O)c3ccccc3)C(=O)N12 [Cefonicid sodium] | 0.46 |
| O=C(O)CCCCCCCC(=O)O [Azelaic acid] | -0.07 |
| CN[C@H]1CC[C@@H](c2ccc(Cl)c(Cl)c2)c2ccccc21 [Sertraline HCl] | -0.66 |
| CN(C)CCCN1c2ccccc2Sc2ccccc21 [Promazine hydrochloride] | 0.41 |
| Fc1ccc([C@@H]2CCNC[C@H]2COc2ccc3c(c2)OCO3)cc1 [Paroxetine mesylate] | 0.34 |

system: Saccharomyces cerevisiae BY4741 SeMeCo community; assay: z-score of subpopulation abundance vs DMSO median, subpopulation auxotrophic for HUM; higher = larger share of this subpopulation than in DMSO controls; conditions: 10 µM; 24 h; SM minimal medium; subpopulation (auxotrophy): HUM
In short: as §1

| Structure (SMILES) | z-score of subpopulation abundance |
| --- | --- |
| CCC[S+]([O-])c1ccc2[nH]c(NC(=O)OC)nc2c1 (configuration not stated) [Albendazole Oxide] | 0.36 |
| O=C(O)C1=C(CSc2nnnn2CS(=O)(=O)O)CS[C@@H]2[C@H](NC(=O)[C@H](O)c3ccccc3)C(=O)N12 [Cefonicid sodium] | -0.26 |
| O=C(O)CCCCCCCC(=O)O [Azelaic acid] | 0.47 |
| CN[C@H]1CC[C@@H](c2ccc(Cl)c(Cl)c2)c2ccccc21 [Sertraline HCl] | -0.4 |
| CN(C)CCCN1c2ccccc2Sc2ccccc21 [Promazine hydrochloride] | 0.07 |
| CC1(C)S[C@@H]2[C@H](NC(=O)[C@H](N)c3ccc(O)cc3)C(=O)N2[C@H]1C(=O)O [Amoxicillin trihydrate] | -0.08 |
| Cc1cccc(N(C)C(=S)Oc2ccc3ccccc3c2)c1 [Tolnaftate] | -0.16 |
| Fc1ccc([C@@H]2CCNC[C@H]2COc2ccc3c(c2)OCO3)cc1 [Paroxetine mesylate] | -0.17 |
